# According to PubChem BioAssay (EPA / NIEHS):
# Inconclusive results are not listed. Calls of active or inactive are those of the source. The calls were made as follows, unless noted: active = hit-call score of the fitted dose curve at least 0.9, where 1 is the maximum; inconclusive = response in the unintended direction; inactive = score below 0.9.
# Tests used:
# [1] = target: Cellular tumor antigen p53 (Homo sapiens) (UniProt P04637); assay: TOX21_p53_BLA_p2_ratio: Tox21 HCT-116 p53 Agonism Beta-lactamase Assay, Ratio, Phase 2 (AID 2283592)
# Chain of Cellular tumor antigen p53 (Homo sapiens) (P04637 whole entry, looked up): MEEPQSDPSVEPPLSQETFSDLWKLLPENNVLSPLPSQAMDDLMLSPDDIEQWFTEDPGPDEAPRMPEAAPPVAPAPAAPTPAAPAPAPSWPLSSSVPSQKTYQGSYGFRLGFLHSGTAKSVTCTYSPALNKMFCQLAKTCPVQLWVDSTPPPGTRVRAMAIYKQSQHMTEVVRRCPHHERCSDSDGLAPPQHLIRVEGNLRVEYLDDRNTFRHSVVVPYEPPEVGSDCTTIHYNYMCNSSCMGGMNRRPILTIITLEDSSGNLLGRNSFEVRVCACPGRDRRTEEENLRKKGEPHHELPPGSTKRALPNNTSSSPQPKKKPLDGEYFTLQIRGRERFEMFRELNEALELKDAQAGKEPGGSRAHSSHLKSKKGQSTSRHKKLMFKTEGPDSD
# How it was run: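 Cleaved-to-uncleaved substrate ratio (460 vs 530 nm) measured in HCT116 cells with an inducible beta-lactamase reporter linked to p53 activity. Compounds incubated 16 h at 37C before 2 h room-temperature CCF4-AM loading.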
# [2] = TOX21_p53_BLA_p3_viability: Viability Assessment in the Tox21 HCT-116 p53 Agonism Beta-lactamase Assay, Phase 3 (AID 2283593);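 also: cells exposed to compound for 16 h before reading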
# How it was run: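 Cellular ATP was quantified by CellTiter-Glo luminescence, read after 30 min at room temperature. Beforehand, HCT116 cells (4000/well) received compound 5 h post-seeding, 217-fold diluted from DMSO, then incubated 16 h at 37C.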
# [3] = target: Cellular tumor antigen p53 (Homo sapiens) (UniProt P04637); assay: TOX21_p53_BLA_p3_ratio: Tox21 HCT-116 p53 Agonism Beta-lactamase Assay, Ratio, Phase 3 (AID 2283596)
# How it was run: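 Cells were seeded at 4000/well, rested 5 h at 37C, then dosed with DMSO compound solutions (217-fold dilution) for 16 h. CCF4-AM substrate was loaded for 2 h at room temperature, and the 460/530 nm emission ratio was fitted for gain of signal versus DMSO.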
# [4] = TOX21_p53_BLA_p4_viability: Viability Assessment in the Tox21 HCT-116 p53 Agonism Beta-lactamase Assay, Phase 4 (AID 2283597);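 also: hits lower the luminescence signal meaning cytotoxicity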
# How it was run: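 Viability is taken as cellular ATP: after 16 h compound exposure of HCT116 cells and a 2 h room-temperature CCF4-AM substrate step, CellTiter-Glo reagent is added and luminescence is measured 30 min later.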
# [5] = target: Cellular tumor antigen p53 (Homo sapiens) (UniProt P04637); assay: TOX21_p53_BLA_p5_ratio: Tox21 HCT-116 p53 Agonism Beta-lactamase Assay, Ratio, Phase 5 (AID 2283599)
# How it was run: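 Beta-lactamase reporter ratio (blue 460 nm over green 530 nm, 405 nm excitation) after 2 h CCF4-AM loading, in HCT-116 cells exposed 16 h at 37 C to compounds pinned at 217-fold dilution. Increases relative to DMSO baseline scored.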
# [6] = TOX21_p53_BLA_p5_viability: Viability Assessment in the Tox21 HCT-116 p53 Agonism Beta-lactamase Assay, Phase 5 (AID 2283600)
# How it was run: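 Viability is taken from cellular ATP content, measured by luciferase luminescence in the same wells after the beta-lactamase ratio read. Cells are seeded at 4000 per well and exposed to DMSO-dissolved compounds, diluted 217-fold, for 16 h.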
# [7] = target: Cellular tumor antigen p53 (Homo sapiens) (UniProt P04637); assay: TOX21_p53_BLA_p4_ratio: Tox21 HCT-116 p53 Agonism Beta-lactamase Assay, Ratio, Phase 4 (AID 2283601)
# How it was run: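 Signal is the blue/green (460nm/530nm) ratio of cleaved versus uncleaved CCF4-AM substrate, read after 2 h substrate loading. Cells were HCT116 carrying the p53-responsive beta-lactamase reporter, dosed 16 h at 37C, 5% CO2; CellTiter-Glo measured in parallel.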
# [8] = test system: Thyroperoxidase (TPO), gene 54314; assay: CCTE_Simmons_AUR_rTPO: CCTE's Amplex UltraRed Assay for Thyroperoxidase (TPO) Inhibition, Simmons Lab (AID 2283662)
# How it was run: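 Rat thyroid microsomal TPO + 25 uM AUR in 200 mM K phosphate; cpd 5 nM–87.5 uM [final], 8 conc, 0.5% DMSO; 300 uM H2O2 starts rxn; 37C dark 30 min; endpoint FI 544/590 nm; n=3.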
# [9] = target: Luciferin 4-monooxygenase (Photinus pyralis) (UniProt P08659); assay: CCTE_Simmons_QuantiLum_inhib_2: CCTE's Firefly Luciferase Inhibition Assay, Simmons Lab (AID 2283767)
# Chain of Luciferin 4-monooxygenase (Photinus pyralis) (P08659 whole entry, looked up): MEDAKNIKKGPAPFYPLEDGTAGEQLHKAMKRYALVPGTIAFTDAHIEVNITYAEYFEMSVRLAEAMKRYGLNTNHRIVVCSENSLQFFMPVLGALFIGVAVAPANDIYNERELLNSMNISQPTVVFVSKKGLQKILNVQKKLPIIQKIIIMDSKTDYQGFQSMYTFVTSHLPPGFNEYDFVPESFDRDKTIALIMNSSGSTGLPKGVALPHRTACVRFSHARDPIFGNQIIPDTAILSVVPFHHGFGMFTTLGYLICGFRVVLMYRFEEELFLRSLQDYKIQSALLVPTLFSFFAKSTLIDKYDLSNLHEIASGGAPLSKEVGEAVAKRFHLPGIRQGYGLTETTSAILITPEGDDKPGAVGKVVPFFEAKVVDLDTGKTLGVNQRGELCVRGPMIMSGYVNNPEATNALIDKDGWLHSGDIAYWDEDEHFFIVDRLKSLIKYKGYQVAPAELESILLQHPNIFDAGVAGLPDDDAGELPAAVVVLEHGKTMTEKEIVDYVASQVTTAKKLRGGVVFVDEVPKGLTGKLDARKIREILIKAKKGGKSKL
# How it was run: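 First, 5 ng purified luciferase in phosphate buffer with BSA is dispensed per well. Next, test chemicals (5 nM to 87.5 uM final, 0.5% DMSO) are added and incubated 30 min at 37C in darkness. Finally, luciferin reagent is injected and luminescence read kinetically.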
# [10] = target: Nucleoli Translocation, AR (gene 367) (UniProt P10275); assay: UPITT_HCI_U2OS_AR_TIF2_Nucleoli_Antagonist: University of Pittsburgh U2OS Androgen Receptor-Transcriptional Intermediary Factor 2 (AR-TIF2) Antagonism High Content Imaging Assay for Nucleoli Translocation (AID 2283997)
# Chain of Nucleoli Translocation, AR (gene 367) (P10275 whole entry, looked up): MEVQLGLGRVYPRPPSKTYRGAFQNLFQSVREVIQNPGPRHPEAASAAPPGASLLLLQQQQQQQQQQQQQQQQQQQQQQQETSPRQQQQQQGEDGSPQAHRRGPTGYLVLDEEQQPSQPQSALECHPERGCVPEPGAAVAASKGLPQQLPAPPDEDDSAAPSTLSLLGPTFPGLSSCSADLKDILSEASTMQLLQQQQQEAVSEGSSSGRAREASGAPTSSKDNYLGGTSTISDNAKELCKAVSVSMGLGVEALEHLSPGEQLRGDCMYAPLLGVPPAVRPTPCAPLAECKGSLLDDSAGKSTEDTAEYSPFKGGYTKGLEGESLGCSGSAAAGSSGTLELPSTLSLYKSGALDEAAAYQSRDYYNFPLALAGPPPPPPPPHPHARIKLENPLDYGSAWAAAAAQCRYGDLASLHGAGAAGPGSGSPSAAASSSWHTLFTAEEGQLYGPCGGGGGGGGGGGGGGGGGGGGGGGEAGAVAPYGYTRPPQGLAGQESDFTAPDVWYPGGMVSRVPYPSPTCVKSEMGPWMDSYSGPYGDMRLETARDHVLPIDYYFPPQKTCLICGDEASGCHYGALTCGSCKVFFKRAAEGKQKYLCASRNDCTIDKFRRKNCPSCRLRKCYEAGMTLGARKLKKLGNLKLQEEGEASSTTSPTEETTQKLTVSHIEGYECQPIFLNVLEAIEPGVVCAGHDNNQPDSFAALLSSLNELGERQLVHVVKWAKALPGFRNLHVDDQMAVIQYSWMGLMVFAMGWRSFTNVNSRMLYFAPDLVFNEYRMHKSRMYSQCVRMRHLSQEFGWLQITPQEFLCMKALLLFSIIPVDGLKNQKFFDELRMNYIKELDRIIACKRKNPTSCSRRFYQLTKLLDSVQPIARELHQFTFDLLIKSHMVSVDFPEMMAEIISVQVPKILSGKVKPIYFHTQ
# How it was run: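 Antagonism is read as loss of nucleolar AR-RFP signal relative to DHT, imaged in U2OS cells also carrying GFP-TIF2. Compounds screened at 20 uM final, 0.2% DMSO; primary actives retested in triplicate.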
# [11] = target: Nucleoli Translocation, AR (gene 367) (UniProt P10275); assay: UPITT_HCI_U2OS_AR_TIF2_Nucleoli_Agonist: University of Pittsburgh U2OS Androgen Receptor-Transcriptional Intermediary Factor 2 (AR-TIF2) Agonism High Content Imaging Assay for Nucleoli Translocation (AID 2283998)
# How it was run: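 Red-tagged human androgen receptor co-expressed with GFP-tagged TIF2 serves as the binding reporter. Primary testing used 20 uM final (0.2% DMSO); follow-up dose response covered 0.195 to 50 uM final (0.5% DMSO).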
# [12] = target: Ratio of Nucleoli Translocation and Cytoplasm, AR (gene 367) (UniProt P10275); assay: UPITT_HCI_U2OS_AR_TIF2_Nucleoli_Cytoplasm_Ratio_Antagonist: University of Pittsburgh U2OS Androgen Receptor-Transcriptional Intermediary Factor 2 (AR-TIF2) Antagonism High Content Imaging Assay for Ratio of Nucleoli Translocation and Cytoplasm (AID 2283999);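 also: antagonists lower the DHT-driven ratio of nucleolar to cytoplasmic red signal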
# Chain of Ratio of Nucleoli Translocation and Cytoplasm, AR (gene 367) (P10275 whole entry, looked up): as above
# How it was run: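 Compounds were added to U2OS cells carrying red-fluorescent AR and green-fluorescent TIF2, first at 20 uM, with hits confirmed in triplicate and titrated from 0.195 to 50 uM. Nucleolar versus cytoplasmic AR-RFP fluorescence was then quantified by imaging, with analysis relative to DHT.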
# [13] = target: Ratio of Nucleoli Translocation and Cytoplasm, AR (gene 367) (UniProt P10275); assay: UPITT_HCI_U2OS_AR_TIF2_Nucleoli_Cytoplasm_Ratio_Agonist: University of Pittsburgh U2OS Androgen Receptor-Transcriptional Intermediary Factor 2 (AR-TIF2) Agonism High Content Imaging Assay for Ratio of Nucleoli Translocation and Cytoplasm (AID 2284000);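 also: hits raise the red nucleolar to cytoplasm ratio above vehicle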
# How it was run: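 Compounds tested at 20 uM final in primary screen (0.2% DMSO) and 0.195-50 uM final in dose-response (0.5% DMSO). Imaging of human U2OS cells bearing RFP-AR and GFP-TIF2; endpoint is nucleoli/cytoplasm red signal ratio, positive direction relative to DMSO.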
# [14] = CCTE_Harrill_HTTr_Viability_MCF7: CCTE's 6-hour Cell Viability Assessment for the High-Throughput Transcriptomics (HTTr) Platform, in MCF-7 cells cultured in DMEM + 10% fetal bovine serum, Harrill Lab (AID 2284010; active = hit-call score of the fitted dose curve at least 0.9, where 1 is the maximum; inactive = score below 0.9)
# How it was run: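 Read-out is propidium iodide gain of signal by high-content imaging, reflecting membrane integrity loss. Measurements are taken 6 h after dosing, eight concentrations per chemical, with DMSO serving as baseline for bidirectional curve fitting.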
# [15] = CCTE_Harrill_HTTr_Apoptosis_MCF7: CCTE's 6-hour Apoptosis Assessment for the High-Throughput Transcriptomics (HTTr) Platform, in MCF-7 cells cultured in DMEM + 10% fetal bovine serum, Harrill Lab (AID 2284011; active = hit-call score of the fitted dose curve at least 0.9, where 1 is the maximum; inactive = score below 0.9)
# How it was run: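 Cells are dosed with test chemicals at eight concentrations and imaged 6 hours later for caspase-3/7 activity using a green fluorogenic detection reagent. Activity is fitted in both directions against DMSO controls.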
# [16] = CCTE_Shafer_MEA_dev_firing_rate_mean: CCTE's Neural Network Formation Assay for Mean Firing Rate, Shafer Lab (AID 2284031; active = hit-call score of the fitted dose curve at least 0.9, where 1 is the maximum; inactive = score below 0.9)
# How it was run: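 Steps: seed rat cortical cells (1.5 x 10^5/well) with laminin on PEI-coated MEA; dose day 0; record DIV 5/7/9/12, full media and compound exchange after DIV 5 and 9 recordings; compute well-mean firing rate AUC.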
# [17] = CCTE_Shafer_MEA_dev_per_burst_spike_percent: CCTE's Neural Network Formation Assay for Percent of Spikes in a Burst, Shafer Lab (AID 2284032; active = hit-call score of the fitted dose curve at least 0.9, where 1 is the maximum; inactive = score below 0.9)
# How it was run: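 Value is trapezoidal AUC over recordings on days 5, 7, 9 and 12 of the well-mean fraction of spikes falling in single-electrode bursts; rat cortical cultures exposed continuously from plating, treatment renewed DIV 5 and 9, fitted downward against DMSO.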
smiles,measurement,setting,value
c1ccc2cc3c(cc2c1)-c1cccc2cccc-3c12,AC50,[1],3.24 µM (active)
same,outcome,[2],inactive
same,AC50,[3],11 µM (active)
same,outcome,[4],inactive
same,AC50,[5],4.58 µM (active)
same,outcome,[6],inactive
same,AC50,[7],1.98 µM (active)
same,outcome,[8],inactive
same,outcome,[9],inactive
same,AC50,[10],1.19 µM (active)
same,outcome,[11],inactive
same,outcome,[12],inactive
same,outcome,[13],inactive
same,outcome,[14],inactive
same,outcome,[15],inactive
same,outcome,[16],inactive
same,outcome,[17],inactive
